PAFAH2 inh: inhibitors of human PAFAH2. inhibition, % at 3.39 µM. 340,000 compounds, 0.99% hits. recombinant PAFAH2, FP-rhodamine activity probe, fluorescence polarization;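 active = inhibition above the mean over all tested compounds plus 3 SD, cut at about 30% in these data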;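 note: inhibitors block probe labeling of enzyme so polarization drops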
PAFAH1B2 FP inh: PAFAH1B2 (human) inhibition. P68402. recombinant PAFAH1B2, FP-rhodamine activity probe, fluorescence polarization. inhibition, % at 3.39 µM. 340,000 compounds, 1.2% hits. AID 492953;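 active = inhibition above the mean of all tested compounds plus 3 SD, cut at about 24% in these data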
PKA-R2B act: PKA-R2B complex activation; PKA-R2B holoenzyme dissociation, Cy5-IP20 fluorescence polarization; R2B truncated from residue 108, S112A mutant; 0% DMSO only, 100% 113 µM cGMP; activation, % at 11.4 µM; 340,000 compounds, 0.079% hits; AID 504700;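 active = activation above a cutoff set at the mean over all compounds plus 3 SD, cut at about 18% in these data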;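 note: higher means more holoenzyme dissociation and a rise in polarization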
pPAFAH inh: inhibitors of human plasma PAF acetylhydrolase (pPAFAH). recombinant pPAFAH, FP-rhodamine probe fluorescence polarization. AID 463082. Q13093. 330,000 compounds, 1.5% hits. inhibition, % at 3.39 µM;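 active = inhibition above the mean inhibition across the screen plus 3 SD, cut at about 25% in these data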;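 note: inhibitors block binding of the rhodamine activity-based probe so polarization drops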
Target sequence (Q13093 whole entry, looked up): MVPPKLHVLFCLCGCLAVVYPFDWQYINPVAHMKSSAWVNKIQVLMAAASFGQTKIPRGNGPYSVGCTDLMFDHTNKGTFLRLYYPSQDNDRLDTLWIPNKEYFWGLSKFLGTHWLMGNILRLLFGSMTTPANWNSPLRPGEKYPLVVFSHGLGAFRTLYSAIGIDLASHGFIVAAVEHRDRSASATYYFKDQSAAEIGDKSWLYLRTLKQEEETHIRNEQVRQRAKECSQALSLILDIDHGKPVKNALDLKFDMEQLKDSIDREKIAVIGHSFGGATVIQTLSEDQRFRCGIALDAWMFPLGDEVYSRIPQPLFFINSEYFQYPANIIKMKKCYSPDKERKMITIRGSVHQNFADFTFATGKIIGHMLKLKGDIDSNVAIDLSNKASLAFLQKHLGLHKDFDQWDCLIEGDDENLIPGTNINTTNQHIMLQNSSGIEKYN
PKA-R1A activ: activates the PKA-R1A holoenzyme complex | P00514+P68181 | PKA-R1A dissociation, Cy5-IP20 fluorescence polarization; scaled: DMSO 0%, 113 µM cGMP 100% | activation, % at 11.4 µM | 340,000 compounds, 0.083% hits | AID 504707;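 active = percent activation above the mean of all tested compounds plus 3 SD, cut at about 19% in these data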;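 note: higher means more PKAc released from R1A so a rise in polarization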
PAFAH1B3 FP inh: inhibitors of human PAFAH1B3; AID 492972; 340,000 compounds, 0.28% hits; inhibition, % at 3.39 µM; recombinant PAFAH1B3, FP-rhodamine probe, fluorescence polarization; Q15102;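 active = inhibition above the screen-wide average of all tested compounds plus 3 SD, cut at about 25% in these data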
Target sequence (Q15102 whole entry, looked up): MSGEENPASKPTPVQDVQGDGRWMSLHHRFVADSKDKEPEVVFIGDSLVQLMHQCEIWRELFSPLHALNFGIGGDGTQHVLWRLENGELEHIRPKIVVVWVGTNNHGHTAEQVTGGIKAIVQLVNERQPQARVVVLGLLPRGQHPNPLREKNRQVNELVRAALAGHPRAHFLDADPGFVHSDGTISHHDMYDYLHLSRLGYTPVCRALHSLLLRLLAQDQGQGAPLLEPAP
pPAFAH FP conf: pPAFAH (human) inhibition, confirmed; inhibition, % at 3.39 µM; shares compounds with pPAFAH inh; 2,300 compounds, 72% hits; recombinant pPAFAH, FP-Rh probe fluorescence polarization;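 active = mean inhibition of the triplicate above the hit cutoff set for the earlier primary screen, cut at about 25% in these data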
Of the large screens only hits and unclear results are named; the others gave an inactive call (follow-up assays come after a bar, where shown). Sampled rows, rich in hits. Any-hit rate of the full collection: about 2.6%.

CCC(=O)OCC(=O)Nc1ccc2c(c1)OCO2	none
COc1cc(NC(c2ccccc2)c2ccccc2)cc(OC)c1OC	pPAFAH inh 44 | pPAFAH FP conf 43
CCOc1ccc(/C=C/C(=O)c2cc(Br)ccc(=O)c2O)cc1	pPAFAH inh 38 | pPAFAH FP conf 28
Cc1ccc(Cl)cc1NC(=O)c1cc2ccccc2cc1O	pPAFAH inh 35 | pPAFAH FP conf inactive
N#C/C(=N\Nc1cccc(C(F)(F)F)c1)C(=O)c1csc(-c2cccnc2)n1	pPAFAH inh 45 | pPAFAH FP conf 63
CCOC(=O)c1c(NC(=O)/C=C/C(=O)O)sc(C)c1-c1ccc(Cl)cc1	pPAFAH inh 44 | pPAFAH FP conf 40
COc1cccc(CNC(=O)CCC2CCCN(Cc3cc(Cl)ccc3O)C2)c1 (configuration not stated)	pPAFAH inh 92 | pPAFAH FP conf 68
COc1ccccc1CNC(=O)COC(=O)c1cc(C)oc1C	none
COc1ccc2c(-c3ccccc3)cc(SCC(=O)NC(N)=O)nc2c1	none
O=C(NC(=S)NNC(=O)c1cc2ccccc2cc1O)c1ccco1	pPAFAH inh 39 | pPAFAH FP conf 37
Cc1ccc2nc(/C(C#N)=C/c3ccc(O)c(O)c3)[nH]c2c1	pPAFAH inh 65, PAFAH1B3 FP inh 47 | pPAFAH FP conf 79
Cn1c(CC(=O)Nc2ccccc2F)nnc1SCC(=O)N1CCOCC1	none
COc1ccc(S(=O)(=O)N2CCC(C(=O)NCCC(=O)NCc3ccccc3OC)CC2)cc1	none
Cc1cc(C)cc(C(=O)NCC(=O)OCc2c(C)noc2C)c1	pPAFAH inh 37 | pPAFAH FP conf inactive
CC1(c2cccc(Br)c2)NC(=O)N(CC(=O)c2ccc3c(c2)OCCO3)C1=O (configuration not stated)	pPAFAH inh 38 | pPAFAH FP conf inactive
Cc1cc(C)c(S(=O)(=O)N2CCCC2=O)c(C)c1N(C)S(C)(=O)=O	none (no result: pPAFAH inh)
c1cc2c(cc1C1CCCCC1)c1c3n2CCCNC3CCC1 (configuration not stated)	pPAFAH inh 45 | pPAFAH FP conf inactive
O=C(O)c1ccc(CNC(=O)C2CCN(S(=O)(=O)c3cccs3)CC2)cc1	none (no result: PAFAH2 inh, PAFAH1B2 FP inh, pPAFAH inh, PAFAH1B3 FP inh)
CCN(C(=O)COC(=O)c1cccc(S(=O)(=O)NCc2ccccc2)c1)c1ccccc1	none (no result: pPAFAH inh)
Cc1cc(C(=O)CN2C(=O)NC3(CCCc4sccc43)C2=O)c(C)n1-c1ccc(Cl)cc1 (configuration not stated)	pPAFAH inh 40 | pPAFAH FP conf 42
CCN(CC)S(=O)(=O)c1ccc(NC(=O)C2CC(=O)N(c3ccc4c(c3)OCCO4)C2)cc1 (configuration not stated)	none (no result: pPAFAH inh)
Cc1ccnc(SCC(=O)Nc2oc(-c3ccccc3)c(-c3ccccc3)c2C#N)n1	none
CCc1ccc(/C=C/C(=O)c2cc(Br)ccc(=O)c2O)cc1	PAFAH2 inh 34, pPAFAH inh 70 | pPAFAH FP conf 43
COc1ccc(NC(=O)CN2C(=O)NC3(CC(C)CC(C)(C)C3)C2=O)cc1S(=O)(=O)N1CCCCC1 (configuration not stated)	none
Cc1ccc(NC(=O)CCNS(=O)(=O)c2ccccc2)c(C(=O)c2ccccc2)c1	none
COc1cc(C2OC(=O)C3C(c4ccc(OC(C)=O)c(OC)c4)OC(=O)C23)ccc1OC(C)=O (configuration not stated)	none
CCN(C(=O)CSc1cc(C)c2ccc(OC)cc2n1)C1CCS(=O)(=O)C1 (configuration not stated)	none
CCn1cc(S(=O)(=O)N2CCN(c3ccc(Cl)cc3)CC2)cn1	none
Cc1ccc(NC(=O)CN(C)C(=O)CSc2nc3ccccc3c(=O)n2CCO)cc1	none (no result: pPAFAH inh)
Cc1nc2cc(C(=O)OCC(=O)Nc3cccc(Cl)c3)ccc2n1-c1ccccc1	PAFAH2 inh 64, pPAFAH inh 43 | pPAFAH FP conf 41
C=CCN(c1ccc(Br)cc1C(=O)OC)S(C)(=O)=O	none
CC(=O)c1ccc(NC(=O)CSc2nnc(-c3ccco3)c(-c3ccco3)n2)cc1	pPAFAH inh 46 | pPAFAH FP conf inactive
COC(=O)c1ccc(CC(=O)c2ccc(O)cc2O)o1	none
Cc1cc(C(=O)O)cc(S(=O)(=O)Nc2ccccc2C(=O)NC2CC2)c1C	none (no result: pPAFAH inh)
CCOc1ccc(NS(=O)(=O)c2ccc(C(=O)NCC(c3ccc(OC)cc3)N3CCOCC3)cc2)cc1 (configuration not stated)	pPAFAH inh 50 | pPAFAH FP conf 59
CC1=Nc2nc(N3CCCCC3)c(C#N)c3c4c(nc(c23)N1)N(c1ccc(C(C)C)cc1)C(=O)C4	pPAFAH inh 63 | pPAFAH FP conf 29
O=C1NN(c2ccccc2)C(=O)/C1=C/c1ccc(Sc2cccc3ccccc23)o1	pPAFAH inh 43 | pPAFAH FP conf 36
COc1ccc(OCc2nnc(SC(C)C(=O)Nc3ccc(N4CCOCC4)cc3)n2C)cc1 (configuration not stated)	none (no result: pPAFAH inh)
COCCCNc1c2c3c(cccc3[nH]c1=O)C(=O)c1ccccc1-2	PAFAH2 inh 136, PAFAH1B2 FP inh 109, pPAFAH inh 106, PAFAH1B3 FP inh 134 | pPAFAH FP conf 84
Cc1cc(/C=C2\SC(=S)NC2=O)c(C)n1-c1cccc(O)c1	pPAFAH inh 45 | pPAFAH FP conf 49
COc1ccc(OCC(=O)N2CCCC(Nc3ccc(C)c(C)c3)C2)cc1 (configuration not stated)	none (no result: PAFAH2 inh, PAFAH1B2 FP inh, pPAFAH inh, PAFAH1B3 FP inh)
Cc1cccc(/C=C/C(=O)c2cc(Br)ccc(=O)c2O)c1	PAFAH2 inh 34, pPAFAH inh 50 | pPAFAH FP conf inactive
Cc1oc2ccc(OCc3cccc(Cl)c3)cc2c1C(=O)O	none (no result: pPAFAH inh)
O=C(COC(=O)c1cc(=O)[nH]c2ccccc12)Nc1ccc(F)cc1	none
O=C(Nc1ccccc1-c1nc2ccccc2[nH]1)c1ccc(S(=O)(=O)N2CCCCC2)cc1	none (no result: pPAFAH inh)
Cc1ccc(N2NC(=O)/C(=C\c3cc4c(cc3[N+](=O)[O-])OCO4)C2=O)cc1C	PAFAH2 inh 50, pPAFAH inh 48 | pPAFAH FP conf inactive
Cc1cccc(CC(=O)NCC2CCCCC2)c1	none
Cc1ccc(NS(=O)(=O)c2csc(C(N)=O)c2)c(C)c1	pPAFAH inh 36 | pPAFAH FP conf inactive
CC(C)(C)N/N=C/c1cc(Cl)cc([N+](=O)[O-])c1O	none
Cc1ccc(C)c(S(=O)(=O)Nc2ccc(C(=O)NCCCN3CCOCC3)cc2)c1	none
O=C(O)CCc1ccc(-c2ccc(Br)cc2)n1Cc1ccco1	pPAFAH inh 45 | pPAFAH FP conf 33
Cc1cccc(C)c1NC(=O)c1cc(S(=O)(=O)N2CCC3(CC2)OCCO3)ccc1F	none (no result: PAFAH2 inh, PAFAH1B2 FP inh, pPAFAH inh, PAFAH1B3 FP inh)
CC(=O)N1CCN(c2ccc(NCc3ccc(-c4ccc(Br)cc4)o3)cc2)CC1	pPAFAH inh 41 | pPAFAH FP conf 26

Source: PubChem (The Scripps Research Institute Molecular Screening Center)
